# ± gives the standard deviation of the averaged measurements. Over roughly 33,000 sequences, “E-score (rank enrichment, -0.5 to 0.5)” has its median near -0.0068; the highest 2% begin near 0.24. Many of the other results were omitted from the sample, so the highest values are more common in it than they were.
# Tested on: muMax20 (Max(13-93) K31hArg/K57hArg, M65Nle)
# Assay: PBM 8-mer E-score (E-score (rank enrichment, -0.5 to 0.5)); higher = stronger preferential binding
# Method: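 Protein binding microarray (universal PBM chip covering all 10-mers in fixed probe flanks) with chemically synthesized human Max(13-93) bHLH-LZ analogs (not full-length Max) bearing noncanonical residues (hArg, Tha, Aib, Nle at 65) and aromatic Cys staples. Read-out per 8-mer (and its reverse complement): E-score (rank-based enrichment, -0.5 to 0.5) and Z-score of median probe intensity.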
row,Sequence,PBM 8-mer E-score
1,ATTATGTC,0.066 ± 0.23
2,AACGCCAC,-0.111 ± 0.023
3,ACATACGC,0.078 ± 0.081
4,AAGGCCGG,-0.243 ± 0.084
5,GTCGGACA,-0.2 ± 0.096
6,GATGAATA,0.24 ± 0.097
7,GATATACA,0.0962 ± 0.0042
8,TCACTCCA,-0.0737 ± 0.21
9,GCGTGTCA,0.149 ± 0.2
10,AACATATG,0.136 ± 0.027
11,ATTTGATA,0.176 ± 0.046
12,GATCTATA,-0.0926 ± 0.0098
13,ACGAAAAG,0.154 ± 0.00054
14,CATATAAC,0.219 ± 0.048
15,ACATAATC,0.0995 ± 0.051
16,AGAGTTCA,-0.124 ± 0.038
17,AATAGAAC,0.0563 ± 0.077
18,CCCACGCG,0.246 ± 0.025
19,ACTATAGT,0.243 ± 0.03
20,AGATCTTC,-0.15 ± 0.053
21,CCGTGGAC,-0.13 ± 0.12
22,GCCGTACA,0.042 ± 0.14
23,GTCTTCCA,-0.0719 ± 0.098
24,GGACGTGA,-0.122 ± 0.048
25,CTAGCGAC,-0.0457 ± 0.095

row,Sequence,PBM 8-mer E-score
1,ACACCCGG,-0.144 ± 0.016
2,CTAACTAA,0.00786 ± 0.039
3,TCTTGAAA,0.0967 ± 0.01
4,ATGCAACC,0.225 ± 0.014
5,AATAGGTA,0.251 ± 0.073
6,ATGCGGAG,0.00298 ± 0.056
7,AATCACGA,0.00734 ± 0.13
8,TGATTTAA,0.177 ± 0.05
9,CAAGGTAA,0.0156 ± 0.05
10,ATCCTTTG,0.0245 ± 0.09
11,CGCAGTTC,-0.116 ± 0.012
12,CATGCGTA,0.259 ± 0.15
13,GGGGCCCC,-0.138 ± 0.039
14,GTCTAGTA,0.252 ± 0.03
15,TAGGATGA,-0.00288 ± 0.12
16,CCGGTGAC,-0.252 ± 0.12
17,CTATACTA,0.081 ± 0.083
18,CAATTTGG,0.0732 ± 0.059
19,ATTTCACC,0.0208 ± 0.092
20,CTGGGAGC,-0.247 ± 0.043
21,AAAACCTT,0.103 ± 0.011
22,ATCGGACG,-0.0422 ± 0.092
23,AACATAAC,0.18 ± 0.13
24,ACCCACGC,0.109 ± 0.027
25,CATGTTAC,0.123 ± 0.025

row,Sequence,PBM 8-mer E-score
1,CGGCGGAC,-0.282 ± 0.091
2,GTCTATAA,0.181 ± 0.04
3,CAGACAGA,-0.0661 ± 0.06
4,AGGTTTCA,-0.031 ± 0.018
5,TCATATAA,0.227 ± 0.06
6,CATTACAA,0.184 ± 0.097
7,CATAGGTC,-0.0151 ± 0.052
8,CTTTATTC,0.0219 ± 0.12
9,ACCAAAAT,0.168 ± 0.03
10,GCGGCTGA,-0.177 ± 0.019
11,CTGTTTGA,0.143 ± 0.011
12,CAAGCGCA,0.284 ± 0.019
13,ATCATGTG,0.247 ± 0.12
14,CACGCGGA,0.289 ± 0.066
15,AAATCCGT,-0.0161 ± 0.1
16,ATAATGTA,0.276 ± 0.0095
17,ACTGATTA,0.0963 ± 0.055
18,AGAATATG,0.227 ± 0.029
19,CCTGTCGC,-0.224 ± 0.021
20,CCGGTCGC,-0.276 ± 0.027
21,ACATGCAC,0.185 ± 0.034
22,ACCCACGA,0.0663 ± 0.055
23,GTAGACTA,-0.0707 ± 0.066
24,CAAATATA,0.162 ± 0.027
25,AAGCATGT,0.218 ± 0.064

row,Sequence,PBM 8-mer E-score
1,AGAAAGAT,0.061 ± 0.093
2,CACATATA,0.325 ± 0.081
3,AAGATAGT,0.0344 ± 0.11
4,CGGCCAAA,-0.227 ± 0.024
5,GAATGTAA,0.0967 ± 0.041
6,CCCGTGTC,-0.147 ± 0.032
7,CGTGCTCA,0.162 ± 0.051
8,CACACATA,0.12 ± 0.12
9,AGTAGTAA,0.151 ± 0.057
10,GCACTTGA,-0.0604 ± 0.011
11,ACACGTGT,0.469 ± 0.029
12,ACATGCTC,0.237 ± 0.091
13,CCGAGTAA,-0.0803 ± 0.014
14,AGAATCGA,-0.018 ± 0.077
15,GAAAGGCC,-0.109 ± 0.036
16,TAAATGTA,0.285 ± 0.01
17,ACTCCATG,-0.0772 ± 0.0052
18,CACAGGTG,-0.0404 ± 0.033
19,CAAGAACA,-0.0329 ± 0.2
20,CATATAAG,0.154 ± 0.076
21,CACTCGCG,-0.0815 ± 0.047
22,AAAAAAAC,0.236 ± 0.056
23,CATATATC,0.171 ± 0.05
24,AAAATAAA,0.116 ± 0.064
25,CATAGTAA,0.163 ± 0.055

row,Sequence,PBM 8-mer E-score
1,AGCTGGGC,-0.0998 ± 0.075
2,AATAAAAA,0.266 ± 0.015
3,ATATTAAG,0.163 ± 0.058
4,TGGGAAAA,0.0021 ± 0.034
5,ATCCGGTA,-0.00311 ± 0.041
6,CACTTGCC,0.168 ± 0.14
7,GAATGTAC,-0.0364 ± 0.078
8,ATCACACG,0.157 ± 0.065
9,CATAAAAG,0.138 ± 0.11
10,CAATCACC,0.139 ± 0.013
11,ATAGAGCA,-0.146 ± 0.024
12,AATGCATT,0.348 ± 0.072
13,ACCGATCC,-0.277 ± 0.0028
14,CATACACG,0.166 ± 0.029
15,CCGTAGTC,-0.131 ± 0.045
16,AAACGGCC,0.294 ± 0.093
17,CTTAATAC,0.214 ± 0.041
18,CTCGGTCC,-0.2695 ± 0.0006
19,CAACAAAA,0.0937 ± 0.037
20,AAAAACTA,0.095 ± 0.061
21,TCCATGCA,0.105 ± 0.07
22,ATAGAATA,0.245 ± 0.029
23,TTAACTAA,0.184 ± 0.11
24,GGTAAACA,0.163 ± 0.037
25,AAAAACCA,0.244 ± 0.0092

row,Sequence,PBM 8-mer E-score
1,GTCGTACA,0.242 ± 0.13
2,GTTCACAA,-0.0567 ± 0.038
3,ATACCTAC,0.129 ± 0.12
4,CGACCTGC,-0.105 ± 0.063
5,ATTATAAA,0.296 ± 0.053
6,GAGTCCAA,-0.159 ± 0.12
7,AAAACGGC,0.3 ± 0.099
8,ATGCCCAC,0.164 ± 0.033
9,AAATACAT,0.259 ± 0.061
10,CATTTCAA,0.217 ± 0.053
11,ACAATACA,0.191 ± 0.02
12,ATAGTAAT,0.158 ± 0.027
13,ATAATAAG,0.247 ± 0.051
14,TAGAAGAA,-0.0576 ± 0.025
15,ATAGCAAG,0.248 ± 0.0032
16,GATGTATA,0.103 ± 0.14
17,CTACAAAA,0.0991 ± 0.063
18,ATTAACAG,0.0428 ± 0.24
19,AGCATTAC,-0.0675 ± 0.077
20,ATACACAT,0.318 ± 0.0071
21,AGTATTCG,0.0983 ± 0.088
22,ACATATAA,0.336 ± 0.069
23,TATGTTGA,0.238 ± 0.044
24,ACGTGAGA,0.168 ± 0.054
25,ATTACTAC,0.2513 ± 0.0025

row,Sequence,PBM 8-mer E-score
1,AATTAGTC,0.0746 ± 0.11
2,GACACTGA,-0.11 ± 0.068
3,TATATAGA,0.0968 ± 0.19
4,AGAATATA,0.254 ± 0.039
5,CGAACAGA,-0.107 ± 0.056
6,ATATCACG,0.294 ± 0.068
7,GCTTTTAA,0.00199 ± 0.15
8,GGGGCACA,0.0581 ± 0.01
9,CACATGTG,0.418 ± 0.015
10,AGGGGTCG,-0.0534 ± 0.037
11,GTAAAACA,0.108 ± 0.0083
12,ACAAGGGT,0.0627 ± 0.11
13,ATATTGAA,0.161 ± 0.022
14,TCAATCCA,0.105 ± 0.008
15,CCGTGGCA,-0.149 ± 0.013
16,GACAATAA,0.216 ± 0.067
17,CAATATTC,0.0728 ± 0.011
18,CCCAGTAG,-0.0372 ± 0.037
19,ATATGGTA,0.217 ± 0.0028
20,ATTTTGAG,0.111 ± 0.012
21,GACGCAGA,-0.0585 ± 0.079
22,AATAACAC,0.122 ± 0.0046

# Reference: the supplement of paper PMC12636033
